Results on 9 compounds are retold here after PubChem BioAssay (EPA / NIEHS).

Structures are written as SMILES. Results filed as inconclusive are left out. Calls of active or inactive are those of the source. The calls were made as follows, unless noted: active = hit-call score of the fitted dose curve at least 0.9, where 1 is the maximum; inconclusive = response in the unintended direction; inactive = score below 0.9.

A short description of assay [1]: Tanguay_ZF_120hpf_JAW_legacy: (Legacy) Oregon State University Tanguay Lab 120 Hour Post-fertilization zebrafish Assay for Jaw Malformation (AID 2283638).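 As to AC50: active means more embryos with jaw malformation than DMSO controls.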 In short, it runs like this: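 Static waterborne exposure of dechorionated wild-type (Tropical 5D) zebrafish from 6 to 120 hpf at 28C, 0.64% DMSO vehicle; 5uM trimethyltin chloride served as positive control. Jaw morphology recorded as binary at 120 hpf.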

Assay [2] can be described thus: Tanguay_ZF_120hpf_OTIC_legacy: (Legacy) Oregon State University Tanguay Lab 120 Hour Post-fertilization zebrafish Assay for Otic Vesicle Malformation (AID 2283639). The method in brief:
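Otic vesicle malformation is read as a yes/no morphology call at 120 hpf. Exposure is static at 28C with 0.64% (vol/vol) DMSO; embryos that die are excluded from non-mortality endpoints.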

Assay [3] in a line: Tanguay_ZF_120hpf_PE_legacy: (Legacy) Oregon State University Tanguay Lab 120 Hour Post-fertilization zebrafish Assay for Pericardial Edema (AID 2283640).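 As to AC50: potency for increased incidence of pericardial edema versus DMSO baseline.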 In short, it runs like this:
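Read-out is the presence or absence of pericardial edema at 120 hpf under brightfield, with gain of signal fitted against DMSO controls. Larvae (5D wild-type) were statically exposed at 28C with 0.64% final DMSO.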

A short description of assay [4]: Tanguay_ZF_120hpf_BRAI_legacy: (Legacy) Oregon State University Tanguay Lab 120 Hour Post-fertilization zebrafish Assay for Brain Malformation (AID 2283641). The method in brief: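 Brain malformation in Tropical 5D zebrafish was recorded as a binary endpoint after static compound exposure from early development to 120 hpf at 28C. Activity was analysed against DMSO as negative control.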

Assay [5] can be described thus: Tanguay_ZF_120hpf_SOMI_legacy: (Legacy) Oregon State University Tanguay Lab 120 Hour Post-fertilization zebrafish Assay for Somite Malformation (AID 2283647). The method in brief: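 5D WT zebrafish; chorion removed 4 hpf; 1 embryo/well from 6 hpf; static exposure to 120 hpf, 28C, 0.64% DMSO final. Endpoint: somite malformation, binary, brightfield. Mortality excluded.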

Assay [6] in a line: Tanguay_ZF_120hpf_PFIN_legacy: (Legacy) Oregon State University Tanguay Lab 120 Hour Post-fertilization zebrafish Assay for Pectoral Fin Malformation (AID 2283648).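 Also: each larva judged yes or no for fin defect by brightfield with dead larvae skipped.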 In short, it runs like this: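 5D WT zebrafish; pronase dechorionation 4 hpf; 1 embryo/well at 6 hpf; static exposure to 120 hpf, 28C, sealed, foil-covered; final DMSO 0.64% v/v; 5 uM trimethyltin chloride positive control; fin defect scored yes/no.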

Assay [7] in a line: Tanguay_ZF_120hpf_CFIN_legacy: (Legacy) Oregon State University Tanguay Lab 120 Hour Post-fertilization zebrafish Assay for Caudal Fin Malformation (AID 2283649). The method in brief:
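Embryos were collected from Tropical 5D wild-type adults and dechorionated at 4 hpf. At 6 hpf each was exposed, one per well, at 0.64% DMSO and 28C. At 120 hpf fin morphology was scored; dead embryos were excluded.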

The nature of assay [8]: Tanguay_ZF_120hpf_CIRC_legacy: (Legacy) Oregon State University Tanguay Lab 120 Hour Post-fertilization zebrafish Assay for Circulatory Malformation (AID 2283651). The method in brief: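 Using wild-type Tropical 5D zebrafish, we exposed dechorionated embryos from 6 to 120 hpf in embryo medium with 0.64% DMSO. Circulatory defects were scored as present or absent; 5uM trimethyltin chloride served as positive control.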

The nature of assay [9]: Tanguay_ZF_120hpf_SWIM_legacy: (Legacy) Oregon State University Tanguay Lab 120 Hour Post-fertilization zebrafish Assay for Swim Bladder Malformation (AID 2283654).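 Also: swim bladder malformation in each larva scored yes or no under brightfield.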 The method in brief: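 Embryos lacking chorions were exposed individually and statically to test chemical from 6 to 120 hpf at 28C, with 0.64% DMSO as vehicle. At 120 hpf, swim bladder malformation was recorded as present or absent by brightfield microscopy.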

Assay [10] is described as follows: Tanguay_ZF_120hpf_TRUN_legacy: (Legacy) Oregon State University Tanguay Lab 120 Hour Post-fertilization zebrafish Assay for Truncated Body (AID 2283655). The method in brief:
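5D wild-type larvae; pronase dechorionation; static exposure 6→120 hpf, 28C; DMSO 0.64% final; 5uM trimethyltin chloride positive control. Readout: presence/absence of truncated body, analyzed relative to DMSO.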

A short description of assay [11]: Tanguay_ZF_120hpf_NC_legacy: (Legacy) Oregon State University Tanguay Lab 120 Hour Post-fertilization zebrafish Assay for Notochord and Tail Malformation (AID 2283656). The method in brief: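 Dechorionated 5D zebrafish, 1/well from 6 hpf; static exposure to 120 hpf, 28C, sealed, dark; final DMSO 0.64% v/v. NC scored binary (present/absent); dead embryos not scored. Fit vs DMSO baseline, gain direction.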

For assay [12], the system named is Thyroperoxidase (TPO), gene 54314. Kind of assay: CCTE_Simmons_AUR_rTPO: CCTE's Amplex UltraRed Assay for Thyroperoxidase (TPO) Inhibition, Simmons Lab (AID 2283662).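 Also: potency for loss of signal meaning inhibition of peroxidase activity.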 In short, it runs like this:
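Endpoint is decreased Amplex UltraRed fluorescence after a 30-min, 37C reaction of rat thyroid microsomes with 300 uM H2O2. Eight test concentrations (5 nM–87.5 uM final) in 0.5% DMSO, three biological replicates each.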

Assay [13] can be described thus: Tanguay_ZF_120hpf_TR_legacy: (Legacy) Oregon State University Tanguay Lab 120 Hour Post-fertilization zebrafish Assay for Touch Response (AID 2283667). The method in brief:
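5D WT embryos; static exposure to 120 hpf, 28C, sealed/dark; DMSO 0.64% v/v final. TR scored present/absent; dead embryos excluded. Pos ctrl 5uM trimethyltin chloride.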

A short description of assay [14]: Tanguay_ZF_120hpf_PIG_legacy: (Legacy) Oregon State University Tanguay Lab 120 Hour Post-fertilization zebrafish Assay for Pigmentation Malformation (AID 2283650). In short, it runs like this: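 Pronase dechorionation at 4 hpf; embryos plated at 6 hpf, one per well; static exposure, sealed and foil-covered, 28C, to 120 hpf; pigmentation read by brightfield, binary; DMSO 0.64% baseline, 5uM trimethyltin chloride positive control.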

Read-out in assay [15]: solute carrier (SLC22A6), SLC22A6 (gene 9356)
Kind of assay: LTEA_HepaRG_SLC22A6: Life Technologies and Expression Analysis (LTEA) Assay for solute carrier (SLC22A6) using HepaRG (AID 2283653; active = hit-call score of the fitted dose curve at least 0.9, where 1 is the maximum; inactive = score below 0.9). Conditions: mRNA level, 48 h; actives raise or lower the signal. In short, it runs like this: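 This endpoint tracks SLC22A6 mRNA induction or suppression in human HepaRG cultures after 48 h dosing, concentrations reaching 100 uM. Values derive from bidirectional fitting against DMSO controls.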

Read-out in assay [16]: solute carrier (SLC10A1), SLC10A1 (gene 6554)
Kind of assay: LTEA_HepaRG_SLC10A1: Life Technologies and Expression Analysis (LTEA) Assay for solute carrier (SLC10A1) using HepaRG (AID 2283657; active = hit-call score of the fitted dose curve at least 0.9, where 1 is the maximum; inactive = score below 0.9). Conditions: mRNA level, 48 h; actives raise or lower the signal. The method in brief:
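Transcript levels were measured by qRT-PCR after human HepaRG cells received test chemical for 48 hours, up to 100 uM in half-log dilutions. Values come from bidirectional concentration-response fitting relative to 0.5% DMSO vehicle.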

Read-out in assay [17]: matrix metalloproteinase-1 (MMP1), MMP1 (gene 4312)
Kind of assay: LTEA_HepaRG_MMP1: Life Technologies and Expression Analysis (LTEA) Assay for matrix metalloproteinase-1 (MMP1) using HepaRG (AID 2283658; active = hit-call score of the fitted dose curve at least 0.9, where 1 is the maximum; inactive = score below 0.9). Conditions: mRNA level, 48 h; actives raise or lower the signal. In short, it runs like this: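 Bidirectional concentration-response fitting relative to 0.5% DMSO gives the endpoint, derived from MMP1 mRNA levels (qRT-PCR) in human HepaRG cells treated 48 h with chemicals up to 100 uM.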

Read-out in assay [18]: Cytochrome P450 (CYP24A1_1), CYP24A1 (gene 1591)
Kind of assay: LTEA_HepaRG_CYP24A1_1: Life Technologies and Expression Analysis (LTEA) Assay for Cytochrome P450 (CYP24A1_1) using HepaRG (AID 2283671; active = hit-call score of the fitted dose curve at least 0.9, where 1 is the maximum; inactive = score below 0.9). Conditions: mRNA level, 48 h; actives raise or lower the signal. The method in brief:
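In this test, gene induction or suppression of CYP24A1 in human HepaRG liver cells is measured by qRT-PCR after 48 h chemical treatment (eight concentrations, maximum 100 uM). Values are fitted bidirectionally relative to DMSO.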

The nature of assay [19]: CCTE_Simmons_CellTiterGLO_HEK293T: Viability Assessment in CCTE's Assays for Thyroperoxidase (TPO) Inhibition, Simmons Lab (AID 2283665).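 Also: cells exposed to compound for 24 h before readout; actives reduce ATP signal below DMSO vehicle meaning cytotoxicity.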 In short, it runs like this:
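Cytotoxicity counter-screen: human HEK293T cells in low-serum (1% FBS) medium receive test chemical, 5 nM to 87.5 uM final, for 24 h; ATP is quantified by luciferase luminescence.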

For the compound `O=c1c(-c2ccc(O)cc2)coc2cc(O)cc(O)c12`, the outcome in assay [1], in [2], in [3], in [4], in assay [5] and in [6] was inactive. For the same compound, the outcome in assay [7], in assay [8], in assay [9], in [10], in assay [11] and in assay [13] was inactive. Also, the concentration at half-maximal activity (AC50) in assay [12] was 3.6 µM (active).
Turning to `CCCCCCCCCCCCO`, the compound was called inactive in assay [1], in assay [2], in assay [3], in assay [4], in [5] and in assay [6]. Moreover, the call in [7], in [14], in assay [15], in [9], in assay [10] and in assay [11] was inactive. Further, the call in assay [16], in assay [17], in assay [13] and in [18] was inactive.
For `CC(C)(C)c1cc(/C=C2\SC(N)=NC2=O)cc(C(C)(C)C)c1O`, the compound was called inactive in assay [1], in [2], in assay [3], in [4], in [5] and in assay [6]. The outcome in [7], in [9] and in [13] was inactive. Besides, the results for the AC50 in assay [12] and in assay [19] were 5.18 µM (active) and 8.58 µM (active), respectively.
`CCN(Cc1cccnc1)C(=O)c1cccc(Cl)c1[C@]1(C)C(=O)N(Cc2ccc(OC)cc2OC)c2ccc(Cl)cc21`: the call in [1], in assay [2], in [3], in assay [4], in [5] and in [6] was inactive. The outcome in [7], in [14], in assay [9], in [10], in [11] and in assay [13] was inactive.
`CCCCCCCCCCCC[N+](C)(C)C`: the result in [1], in assay [2], in assay [3], in assay [4], in assay [5] and in assay [6] was inactive. The call in [7], in assay [14], in [9], in [11] and in assay [13] was inactive.
Turning to `CC(O)CC(C)(C)O` (stereo not drawn), the result in assay [1], in assay [2], in [3], in [4], in assay [5] and in assay [6] was inactive. For the same compound, the compound was classed as inactive in [7], in assay [8], in assay [9] and in assay [11].
`Cc1oc2c(NC(=O)c3c(Cl)cccc3Cl)cccc2c1C(C)(C)O`: the outcome in assay [1], in [2], in assay [3], in assay [4], in assay [5] and in assay [6] was inactive. For the same compound, the call in assay [7], in [8], in assay [9], in assay [11] and in [13] was inactive.
On to `CN1C(=O)N(c2ccccc2Br)Cc2cnc(Nc3ccc4c(c3)OCC(CO)O4)nc21` (stereo not drawn), for which the AC50 in assay [1] was 972 nM (active); in assay [3], 2.66 µM (active). Moreover, the result in [2], in [4], in assay [5], in assay [6], in assay [7] and in assay [9] was inactive. For the same compound, the call in assay [10] was inactive.
For `O=c1ccc2ccccc2o1`, the compound was called inactive in assay [1], in [2], in assay [3], in assay [4], in [5] and in assay [6]. For the same compound, the result in [7], in [14], in assay [11] and in [13] was inactive.

A word on the AC50: it is the concentration at which the activity in the assay is half-maximal.
